This is an account of results in PubChem BioAssay.

Molecules are shown by their SMILES. The source made the active and inactive calls.

The target in one test is Albumin (Bos taurus) (UniProt P02769). Put plainly: bovine serum albumin binders on microarray, profiling panel, artefact control for SMM control protein annotation, biochemical, small-molecule microarray, Alexa647 label, 635/667 nm fluorescence (AID 1118).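 Further: score merges 667 nm emission intensity and signal-to-noise per printed compound spot.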 The note with it: BSA-A647 binding, fluorescence 635 nm, higher = more signal.
The nature of test [1]: small-molecule microarray binders of probe aXIP, primary screen, biochemical, NeuroSMM set, 635/667 nm fluorescence (AID 1119).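 Further: probe is the protein aXip251-270 applied at 1 µg/mL to compound-printed slides; binding of probe to printed compounds measured as 667 nm fluorescence plus signal to noise.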 The note with it: higher = more signal, called active from +8 up or from −8 down.
A short description of test [2]: small-molecule binders of probe aNOTCH3, primary screen, biochemical, small-molecule microarray, 635/667 nm fluorescence (AID 1120).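 Further: probe is a biotin-tagged antibody raised against NOTCH3 rather than NOTCH3 protein; score merges spot fluorescence near 667 nm with spot signal to noise.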 The note with it: higher = more signal.
Test [3] is described as follows: small-molecule binders of probe aNOTCH2, primary screen, biochemical, small-molecule microarray, 635/667 nm fluorescence (AID 1121).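 Further: score merges feature fluorescence read at 667 nm with its signal to noise.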 The note with it: higher = more signal.
Test [4] addresses Carbonic anhydrase 2 (Homo sapiens) (UniProt P00918). Briefly: CAII small-molecule binders, profiling panel, biochemical, small-molecule microarray, Alexa647-labelled CAII (AID 1122). The note with it: CAII-A647 binding fluorescence, higher = more signal.
Test [5] is described as follows: COS7 lysate on small-molecule microarray, probe aHis, 635 nm (AID 1123).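 Further: z-score combines 667nm fluorescence intensity with signal-to-noise per printed compound spot.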 The note with it: COS7 cell lysate, fluorescence, higher = more signal.
The nature of test [6]: compound binding in COS7 lysate, probe aLAP1, primary screen, cell lysate, small-molecule microarray (AID 1124).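 Further: lysate comes from COS7 cells expressing LAP1 and is applied at 0.3 µg/mL; score merges spot fluorescence near 667 nm with signal-to-noise over triplicate slides.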 The note with it: probe aLAP1, fluorescence, higher = more signal.
The test system of another test is Sam68 (KHDRBS1). Put plainly: Sam68 small-molecule binders, primary screen, biochemical, small-molecule microarray, 635 nm fluorescence (AID 1125).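 Further: score merges 667 nm channel intensity with signal to noise over triplicate slides.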 The note with it: small-molecule microarray binding, higher = more signal.
For test [7], the system named is Chordin-like protein 2 (CHRDL2). Briefly: CHRDL2 small-molecule binders, primary screen, biochemical, small-molecule microarray, 635 nm fluorescence (AID 1126).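 Further: printed compound slides probed with Chrdl2 protein at 4 µg/mL for 1 h at 4 C; score merges 667 nm emission intensity with signal to noise over three replicate slides.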 The note with it: small-molecule microarray binding, fluorescence 635 nm; higher = more signal.
Test [8] has as its target Concanavalin-A (Canavalia ensiformis) (UniProt P02866). Put plainly: ConA small-molecule binders, primary screen, artefact control for SMM control protein annotation, biochemical, small-molecule microarray, Alexa647 label, 635 nm (AID 1127).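 Further: z combines 667 nm emission intensity with signal-to-noise across three replicate slides.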 The note with it: ConA-A647 binding fluorescence, higher = more signal.

Sequence of Concanavalin-A (Canavalia ensiformis) (P02866 whole entry, looked up): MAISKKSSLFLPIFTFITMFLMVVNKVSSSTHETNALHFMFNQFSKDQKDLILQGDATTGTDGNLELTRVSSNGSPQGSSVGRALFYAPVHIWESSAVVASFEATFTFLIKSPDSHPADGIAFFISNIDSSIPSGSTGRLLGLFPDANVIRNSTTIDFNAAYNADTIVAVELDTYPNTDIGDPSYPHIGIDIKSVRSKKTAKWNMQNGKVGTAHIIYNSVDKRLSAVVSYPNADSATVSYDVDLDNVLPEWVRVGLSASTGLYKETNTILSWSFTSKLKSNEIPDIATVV
Sequence of Albumin (Bos taurus) (P02769 whole entry, looked up): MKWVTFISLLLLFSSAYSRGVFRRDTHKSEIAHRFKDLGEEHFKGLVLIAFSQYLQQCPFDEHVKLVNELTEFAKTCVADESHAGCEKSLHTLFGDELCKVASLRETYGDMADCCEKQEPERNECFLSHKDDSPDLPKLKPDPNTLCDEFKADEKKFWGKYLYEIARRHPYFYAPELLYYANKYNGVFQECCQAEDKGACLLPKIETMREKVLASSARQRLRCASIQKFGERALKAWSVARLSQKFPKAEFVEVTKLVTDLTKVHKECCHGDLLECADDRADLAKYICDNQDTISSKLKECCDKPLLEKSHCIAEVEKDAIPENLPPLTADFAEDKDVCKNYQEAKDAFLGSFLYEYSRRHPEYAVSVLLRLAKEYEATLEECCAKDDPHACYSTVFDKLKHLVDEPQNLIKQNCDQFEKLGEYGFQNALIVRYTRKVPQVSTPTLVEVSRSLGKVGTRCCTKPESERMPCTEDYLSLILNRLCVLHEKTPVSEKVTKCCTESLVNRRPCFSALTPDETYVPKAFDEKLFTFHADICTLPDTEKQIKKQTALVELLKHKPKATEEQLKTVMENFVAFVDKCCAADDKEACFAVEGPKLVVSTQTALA

Turning to `COC(=O)[C@@]1(Cc2ccc(F)cc2)[C@H]2c3cc(C(=O)N(C)C)n(CC4CC4)c3C[C@H]2CN1C(=O)c1ccccc1`, the composite z-score came out at 1.02 in the test with Albumin (Bos taurus); 1.65 in test [2]; 0.904 in test [3]; 0.773 in [4]; 3.27 in test [5]; 0.698 in test [6]. Also, the composite z-score in the test on Sam68 (KHDRBS1) is 1.35; in [7], -0.542; in test [8] it was 1.1. The composite Z-score in test [1] is -0.0191 (inactive).

As to `[N-]=[N+]=Nc1ccccc1[C@H]1OC(c2ccc(OCCCO)cc2)=N[C@@]1(Cc1ccccc1)C(=O)O`, the composite z-score with Albumin (Bos taurus) is 0.59; in [2], 0.196; in test [3] it was -0.146; in test [4] it was 0.344; in test [5] it was 1.64; in [6], 0.0378. The composite z-score in the test with Sam68 (KHDRBS1) was 1.31; in test [7], -0.392; in [8], 0.619. In addition, in [1], the composite Z-score is -0.001 (inactive).

With `C=CCC(OC(C)=O)[C@@H]1[C@@H](N(Cc2ccc(-c3cccc(C(F)(F)F)c3)o2)C(=O)c2ccc(-c3ccccc3)cc2)c2cc(OCCCO)ccc2N1C(=O)c1ccc(-c2ccccc2)cc1` (stereo not given in full), the composite z-score with Albumin (Bos taurus) is 0.0046; in test [2] it was -0.0957; in [3] it was -0.126; in test [4], -0.0098; in test [5], 0.0291; in test [6], -0.128. Besides, the composite z-score in the test on Sam68 (KHDRBS1) is -0.197; in test [7] it was -0.0179; in test [8], -0.639. Further, in test [1], the composite Z-score is 0.111 (inactive).

With `C=CCOC(=O)[C@H]1[C@@H]2C(=O)O[C@@H](c3ccccc3)[C@@H](c3ccccc3)N2[C@@H](c2ccc(OCCOC(=O)[C@H]3C[C@H]4C(=O)N5CCC[C@H]5C(=O)N4[C@H]3c3ccc(O)cc3)cc2)[C@]12C(=O)Nc1ccc(I)cc12`, the composite z-score with Albumin (Bos taurus) was -0.124; in test [2], 1.47; in [3], 0.755; in test [4], 0.364; in [5], 3.31; in [6], 1.13. Further, the composite z-score in the test on Sam68 (KHDRBS1) turned out to be 1.31; in test [7], 1.06; in test [8] it was 0.955. Moreover, the composite Z-score in test [1] was 5.37 (inactive).

In the case of `C[N+](C)(C)CCCCNC(=O)[C@H]1C[C@H]2C(=O)N[C@@H](Cc3ccccc3)C(=O)N2[C@H]1c1ccc(O)cc1`, the composite z-score in the test with Albumin (Bos taurus) is -1.16; in test [2], -0.0343; in test [3], -0.167; in test [4], 0.358; in test [5], 0.396; in test [6] it was 0.0021. Further, the composite z-score stood at 0.247 in the test with Sam68 (KHDRBS1), 1.05 in test [7] and 0.274 in test [8]. Moreover, in test [1], the composite Z-score was 0.474 (inactive).

For `C=CCOC(=O)[C@@H]1[C@H]2C(=O)O[C@H](c3ccccc3)[C@H](c3ccccc3)N2[C@H](c2ccc(OCCOC(=O)[C@@H]3C[C@@H]4C(=O)N[C@@H](CCCCN(C)C)C(=O)N4[C@@H]3c3ccc(O)cc3)cc2)[C@@]12C(=O)Nc1ccc(I)cc12`, the composite z-score in the test with Albumin (Bos taurus) is 0.848; in [2], 0.0738; in test [3], -0.177; in test [4], 0.275; in test [5] it was 1.83; in test [6] it was -0.157. In addition, the composite z-score with Sam68 (KHDRBS1) is 1.29; in test [7], 1.15; in test [8], 1.16. The composite Z-score in [1] is 0.412 (inactive).

For the compound `COc1ccc(C(=O)Nc2ccc(CN3C(=O)[C@@]4(O[C@@H](CCn5cc([C@H](O)c6ccccc6)nn5)[C@H]([Si](C)(C)c5ccc(OC)cc5)[C@H]4C)c4ccccc43)cc2)cc1`, the composite z-score was 0.0961 in the test with Albumin (Bos taurus); -0.0377 in test [2]; -0.124 in test [3]; 0.563 in test [4]; 1.39 in test [5]; 0.0085 in test [6]. The figures for the composite z-score (in the test on Sam68 (KHDRBS1); in test [7]; in test [8]) were 0.876, -0.238 and 0.399, respectively. In addition, in test [1], the composite Z-score was 0.611 (inactive).

On to `O=C1O[C@@H](c2ccccc2)[C@@H](c2ccccc2)N2[C@@H](c3ccccc3OCCO)[C@]3(C(=O)Nc4ccc(C#CC5=CCCCC5)cc43)[C@@H](C(=O)Nc3nc4ccccc4s3)[C@H]12`, for which the composite z-score was 0.778 with Albumin (Bos taurus); 0.0715 in [2]; -0.0583 in test [3]; 0.272 in [4]; 1.39 in test [5]; 0.399 in test [6]. The composite z-score with Sam68 (KHDRBS1) turned out to be 1.3; in test [7], 0.309; in [8], 1.06. In addition, in test [1], the composite Z-score is 0.243 (inactive).

As for `C=C(CCCC)C(=O)CC[C@@H](OC(=O)c1cccnc1)c1ccc(CO)o1`, the composite z-score with Albumin (Bos taurus) is 0.477; in [2], 0.205; in test [3], -0.127; in [4] it was 0.618; in test [5], 0.28; in test [6] it was 0.194. In addition, the values for the composite z-score (in the test on Sam68 (KHDRBS1); in test [7]; in [8]) were 1.31, 0.844 and 1.02, respectively. Further, the composite Z-score in test [1] is -0.261 (inactive).

Turning to `COC(=O)C(CC#Cc1ccc2c(c1)[C@]1(C(=O)N2)[C@H](C(=O)O)[C@H]2C(=O)O[C@H](c3ccccc3)[C@H](c3ccccc3)N2[C@@H]1c1ccc(O)cc1)C(=O)OC`, the composite z-score with Albumin (Bos taurus) is -0.266; in test [2], -0.274; in test [3], -0.181; in [4], 0.66; in test [5], 1.07; in [6], 0.898. The composite z-score is 0.661 with Sam68 (KHDRBS1), -0.872 in test [7] and -0.417 in [8]. In addition, the composite Z-score in test [1] was -1.69 (inactive).

As for `COC(=O)[C@@]1(Cc2ccccc2)[C@H]2c3cc(C(=O)N4CCCC4)n(CC4CC4)c3C[C@H]2CN1C(=O)c1ccccc1`, the composite z-score with Albumin (Bos taurus) came out at 0.946; in test [2] it was 1.13; in test [3], 0.389; in test [4], 0.641; in test [5], 2.89; in test [6], 0.114. In addition, the composite z-score is 1.3 in the test on Sam68 (KHDRBS1), -0.311 in test [7] and 0.818 in test [8]. Also, the composite Z-score in [1] was 1.02 (inactive).

As to `O=C1c2ccccc2[C@@]2(Cc3ccccc3N(CCN3CCOCC3)C2=O)[C@H](c2ccc(CO)cc2)N1Cc1ccccc1`, the composite z-score was -0.425 with Albumin (Bos taurus); -0.165 in test [2]; -0.115 in test [3]; 0.739 in test [4]; 0.733 in test [5]; 0.235 in [6]. The composite z-score with Sam68 (KHDRBS1) is -0.419; in [7], -0.717; in [8], 0.203. Also, in test [1], the composite Z-score is -0.117 (inactive).

In the case of `CN(C)C(=O)[C@@]1(Cc2ccccc2CN=[N+]=[N-])N=C(c2ccc(OCCCO)cc2)O[C@H]1c1ccccc1`, the composite z-score with Albumin (Bos taurus) was 0.722; in test [2], 0.103; in test [3], 0.112; in [4] it was 0.277; in test [5] it was 2.69; in test [6] it was 0.624. Further, the figures for the composite z-score (in the test with Sam68 (KHDRBS1); in [7]; in test [8]) were 1.28, -0.285 and 0.749, respectively. In [1], the composite Z-score is -0.797 (inactive).

On to `COc1ccc([Si](C)(C)[C@H]2[C@H](CCO)O[C@@]3(C(=O)N(C)c4c(Br)cc(C)cc43)[C@@H]2C)cc1`, for which the composite z-score with Albumin (Bos taurus) is -0.094; in test [2], -0.0596; in test [3], -0.0793; in test [4], 0.473; in test [5] it was 1; in test [6], 0.0847. In addition, the composite z-score with Sam68 (KHDRBS1) came out at 0.953; in test [7], 0.344; in test [8], 1.07. Also, in [1], the composite Z-score is -0.303 (inactive).
